Records with an inconclusive call do not appear. Unmarked numbers belong to inactive results. Calls of active or inactive are those of the source. Calls follow the shape of the dose curve; as a rule, active = well fitted curve in the direction sought with a large enough effect; inconclusive = small, poorly fitted or top-dose-only effect, or another doubt; inactive = no such curve, though single readings can be large; an effect the other way counts as inactive or inconclusive.

Assay [1] in a line: qHTS of pediatric cancer cell lines to identify multiple opportunities for drug repurposing: Primary screen for LAN-5 cells (AID 1347100). The essentials:
(§1)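 Cells (500-1,000/well) in growth media were settled 5 h at 37 degrees C, then given compounds for 48 h. Viability was read as CellTiter-Glo luminescence. Primary runs used MIPE at 11 points (0.78 nM-46 µM) and NPC at 8 points (0.59 nM-46 µM); follow-ups used 11 points.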

The nature of assay [2]: qHTS of pediatric cancer cell lines to identify multiple opportunities for drug repurposing: Primary screen for BT-12 cells (AID 1347101). Also: nearly all actives have a fitted effect of over 25% in size. Summed up: (§2)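 Cells (500-1,000/well) rested 5 h, then received compounds for 48 h; metabolically active cells were measured by CellTiter-Glo luminescence. Final concentrations spanned up to 46 µM (MIPE, 11-point) or 0.59 nM-46 µM (NPC, 8-point) in primary screens, 11-point in follow-ups.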

Assay [3] is described as follows: qHTS of pediatric cancer cell lines to identify multiple opportunities for drug repurposing: Primary screen for Rh18 cells (AID 1347102). Also: nearly all actives have a fitted effect of over 65% in size. The essentials: as §1
Assay [4] can be described thus: qHTS of pediatric cancer cell lines to identify multiple opportunities for drug repurposing: Primary screen for OHS-50 cells (AID 1347103). Also: nearly all actives have a fitted effect of over 40% in size. The essentials:
as §2

The nature of assay [5]: qHTS of pediatric cancer cell lines to identify multiple opportunities for drug repurposing: Primary screen for RD cells (AID 1347104). Also: nearly all actives have a fitted effect of over 55% in size. Also: potency is read from the fitted curve at half-maximal effect. The essentials: (§3)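 ATP-based luminescence (CellTiter-Glo) quantifies viability after a 48-hour exposure. Compounds are dosed across 8 or 11 final concentrations; DMSO and 2.3 µM bortezomib serve as controls.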
Assay [6] in a line: qHTS of pediatric cancer cell lines to identify multiple opportunities for drug repurposing: Primary screen for MG 63 (6-TG R) cells (AID 1347105). Also: nearly all actives have a fitted effect of over 50% in size. Summed up: as §3
The nature of assay [7]: qHTS of pediatric cancer cell lines to identify multiple opportunities for drug repurposing: Primary screen for control Hh wild type fibroblast cells (AID 1347106).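 Also: series mostly up to about 46 µM; a drop in luminescence marks cytotoxicity and a rise apparent proliferation; nearly all actives have a fitted effect of over 55% in size.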 The essentials:
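Viability after 48 h compound treatment at 37C, 500-1,000 cells/well, read as ATP luminescence with CellTiter-Glo. Primary screens used 11-point (MIPE, 0.78 nM-46 µM) or 8-point (NPC, 0.59 nM-46 µM) final concentrations; follow-up screens used 11-point dilutions.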

Assay [8] in a line: qHTS of pediatric cancer cell lines to identify multiple opportunities for drug repurposing: Primary screen for Rh30 cells (AID 1347107). Also: series mostly up to about 46 µM; nearly all actives have a fitted effect of over 75% in size. The essentials: as §1
Assay [9] in a line: qHTS of pediatric cancer cell lines to identify multiple opportunities for drug repurposing: Primary screen for Rh41 cells (AID 1347108).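 Also: series mostly up to about 46 µM; luminescence drop marks cytotoxic hits; nearly all actives have a fitted effect of over 70% in size.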 The essentials:
as §3

Turning to `COc1ccc2cc([C@H](C)C(=O)O)ccc2c1`, the Potency entry in [1], in assay [2], in [3], in [4], in assay [5] and in [6] was “inactive” in each case. For the same compound, the Potency entry in [7], in assay [8] and in [9] was “inactive” throughout.

As to `CC1=C(C)C(=O)C(C(CCCCCC(=O)O)c2ccccc2)=C(C)C1=O` (stereo not given), the Potency result in assay [1], in [2], in assay [3], in assay [4], in assay [5] and in assay [6] was “inactive” in each case. For the same compound, the Potency result in [7], in assay [8] and in assay [9] was “inactive” throughout.

Regarding `COCCCOc1ccnc(CS(=O)c2nc3ccccc3[nH]2)c1C` (stereo not given), the Potency result in [1], in assay [2], in [3], in assay [4], in assay [5] and in [6] was “inactive” each time. The Potency result in [7], in assay [8] and in [9] was “inactive” throughout.

Regarding `O=C(NCCO[N+](=O)[O-])c1cccnc1`, the Potency entry in assay [1], in assay [2], in assay [3], in assay [4], in [5] and in assay [6] was “inactive” in each case. Also, the Potency entry in [7], in [8] and in [9] was “inactive” throughout.

As to `O=C(NC(Cc1cc(=O)[nH]c2ccccc12)C(=O)O)c1ccc(Cl)cc1` (stereo not given), the Potency entry in assay [1], in [2], in assay [3], in assay [4], in assay [5] and in assay [6] was “inactive” throughout. The Potency result in [7], in assay [8] and in assay [9] was “inactive” each time.

For the compound `COc1cc2nc(N3CCN(C(=O)C4CCCO4)CC3)nc(N)c2cc1OC` (stereo not given), the Potency entry in assay [1], in [2], in assay [3], in assay [4], in [5] and in assay [6] was “inactive” in each case. Moreover, the Potency result in assay [7], in assay [8] and in assay [9] was “inactive” in each case.

For the compound `O=C(O)c1cn(-c2ccc(F)cc2)c2cc(N3CCNCC3)c(F)cc2c1=O`, the Potency entry in assay [1], in assay [2], in assay [3], in assay [4], in assay [5] and in assay [6] was “inactive” throughout. Besides, the Potency result in assay [7], in assay [8] and in assay [9] was “inactive” throughout.

With `CCC(C)(Oc1ccc(C2(c3ccc(OC(C)(CC)C(=O)O)cc3)CCCCC2)cc1)C(=O)O` (stereo not given), the Potency result in assay [1], in assay [2], in assay [3], in assay [4], in assay [5] and in assay [6] was “inactive” throughout. For the same compound, the Potency entry in assay [7], in assay [8] and in assay [9] was “inactive” each time.

Consider `Cc1cc(O)c2c(c1)C(=O)c1cc(O)cc(O)c1C2=O`, for which the Potency result in [1], in assay [2], in assay [3], in [4], in [5] and in assay [6] was “inactive” in each case. The Potency entry in assay [7] is “inactive”.

`CN(C)CCCC1(c2ccc(F)cc2)OCc2cc(C#N)ccc21` (stereo not given): the Potency result in assay [1], in assay [2], in assay [3], in [4], in assay [6] and in [7] was “inactive” each time. In addition, the Potency result in assay [8] was “inactive”. The Potency in [5] was 29.6 µM (active).

`CN1C(C(=O)Nc2ccccn2)=C(O)c2sccc2S1(=O)=O`: the Potency entry in assay [1], in assay [2], in assay [3], in assay [4], in [5] and in [6] was “inactive” throughout. In addition, the Potency entry in assay [7], in [8] and in assay [9] was “inactive” in each case.

`O=c1c(O)c(-c2ccc(O)cc2O)oc2cc(O)cc(O)c12`: the Potency result in assay [1], in [2], in assay [3], in [4], in assay [5] and in assay [6] was “inactive” throughout. Also, the Potency entry in assay [7] and in assay [8] was “inactive” throughout.

Turning to `Nc1cccc2c1CN(C1CCC(=O)NC1=O)C2=O` (stereo not given), the Potency entry in assay [1], in [2], in assay [3], in assay [4], in assay [5] and in [6] was “inactive” in each case. The Potency result in assay [7], in assay [8] and in assay [9] was “inactive” each time.

As to `CCOC(=O)C1=C[C@@H](OC(CC)CC)[C@H](NC(C)=O)[C@@H](N)C1`, the Potency result in assay [1], in assay [2], in assay [3], in [4], in assay [5] and in [6] was “inactive” each time. Further, the Potency entry in assay [7], in [8] and in [9] was “inactive” each time.

Take `O=C(c1ccccc1)c1ccc2n1CCC2C(=O)O` (stereo not given): the Potency result in [1], in [2], in assay [3], in [4], in assay [5] and in assay [6] was “inactive” in each case. For the same compound, the Potency result in [7], in assay [8] and in [9] was “inactive” each time.

For `COC(=O)N[C@H](C(=O)N[C@@H](Cc1ccccc1)[C@@H](O)CN(Cc1ccc(-c2ccccn2)cc1)NC(=O)[C@@H](NC(=O)OC)C(C)(C)C)C(C)(C)C`, the Potency result in [1], in [2], in [3], in assay [4], in assay [5] and in assay [6] was “inactive” in each case. Also, the Potency result in [7], in [8] and in assay [9] was “inactive” in each case.

Take `COc1cc(OC)c(C(=O)CCCN2CCCC2)c(OC)c1`: the Potency entry in [1], in [2], in assay [3], in assay [4], in assay [5] and in [6] was “inactive” throughout. In addition, the Potency result in assay [7], in assay [8] and in assay [9] was “inactive” throughout.

For the compound `CCC[C@@H]1C[C@@H](C(=O)N[C@@H]([C@H]2O[C@H](SC)[C@H](O)[C@@H](O)[C@H]2O)[C@@H](C)O)N(C)C1`, the Potency entry in assay [1], in assay [2], in assay [3], in [4], in assay [5] and in [6] was “inactive” in each case. Besides, the Potency entry in assay [7], in [8] and in assay [9] was “inactive” throughout.

For `C[C@@H](N)C1CCC(C(=O)Nc2ccncc2)CC1` (stereo not given in full), the Potency result in assay [1], in [2], in assay [3], in assay [4], in [5] and in [6] was “inactive” each time. Moreover, the Potency result in assay [7], in assay [8] and in assay [9] was “inactive” in each case.

Turning to `Clc1ccc2c(N3CCN(CCCN4CCN(c5ccnc6cc(Cl)ccc56)CC4)CC3)ccnc2c1`, the Potency result in assay [1], in assay [2], in assay [3], in assay [4], in assay [5] and in [6] was “inactive” throughout. The Potency result in [7], in assay [8] and in assay [9] was “inactive” in each case.

`CC(C)(S)[C@@H](N)C(=O)O`: the Potency entry in assay [1], in assay [2], in [3], in assay [4], in assay [5] and in assay [6] was “inactive” each time. Moreover, the Potency result in [7], in assay [8] and in assay [9] was “inactive” throughout.

The record behind these values is PubChem BioAssay (NCATS).
